Assay outcomes as filed in PubChem.
The list is not random: actives were taken first. Their share in the collection is about 1.6%.
KCNQ2 block: KCNQ2 (rat) channel inhibition. O88943. CHO-K1 KCNQ2, FluxOR thallium flux, 20 min; hits give low values. B-score at 10 µM. 310,000 tested, 1.1% active;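 active = fluorescence ratio B-score at most minus 3 library SDs, with starting brightness B-score within 2 library SDs, cut at about -5.5 in these data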
KCNQ2 enhance: enhances the rat KCNQ2 potassium channel. O88943. CHO-K1 KCNQ2, FluxOR thallium flux fluorescence; hits give high values. B-score at 10 µM. 310,000 tested, 0.54% active. AID 2239;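 active = fluorescence ratio B-score at least 3 SD of library B-scores, with initial fluorescence B-score within 3 of them, cut at about 5.3 in these data; same plate scores as AID 2156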;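 also: B-score of peak minus minimum over baseline fluorescence ratio after K+ and Tl+ stimulus; positive B-score means potentiation of KCNQ2 with more thallium influx and brighter signal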
The depositor's hits bear a star; i = inactive; x = no result given.

SMILES	KCNQ2 block	KCNQ2 enhance
COCn1c(-c2cccc(Br)c2)nc2ccccc21	-5.9*	-5.9
C=CCN(C(=O)CNC(=O)c1ccco1)C(C(=O)NC1CCCC1)c1ccc(OC)cc1 (stereo not given)	i	0.41
COc1ccc(CC(=O)Nc2cccc(-c3nnc(-c4cccc(C)c4)o3)c2)cc1OC	-7*	-7
Cc1ccccc1NC(=O)OCCN1CCN(Cc2ccccc2)CCC1=O	-6.3*	-6.3
CCn1c(=NC(=O)CSC(C)=O)sc2cc(F)ccc21	i	1.5
CC12CCC(=O)N1C(C(=O)Nc1cc(C(F)(F)F)ccc1N1CCCCC1)CS2 (stereo not given)	-6*	-6
Cc1nn(-c2ccccc2)c2c1C1(C(=O)N(C(C)C)c3ccccc31)C(C#N)=C(N)O2 (stereo not given)	i	0.76
COC(C(=O)Nc1ccnn1C1CCN(Cc2cnn(C(C)C)c2)CC1)c1ccccc1 (stereo not given)	i	0.22
O=C(NC1CCSc2ccccc21)c1cccc([N+](=O)[O-])c1 (stereo not given)	i	x
CC(=O)NN1C(=O)/C(=C2/Sc3ccc(Cl)cc3N2C)SC1=S	i	0.46
COc1ccc(S(=O)(=O)N(C)CC(=O)N2CCCC2)cc1OC	i	x
COc1ccc(-c2nc3ccc(C)cn3c2NCc2ccc3c(c2)OCO3)cc1	i	0.61
COc1ccc(C(=O)Nc2sc(C)c(-c3ccccc3)c2C#N)cc1OC	-6.4*	-6.4
COc1ccccc1N(Cc1ccccc1)S(=O)(=O)c1cccc(C(=O)Nc2ccc(C)cn2)c1	-7.1*	-7.1
CCC(C)N(C(=O)Cn1nnc2ccccc21)C(C(=O)Nc1ccc(F)cc1)c1cccc(OC)c1 (stereo not given)	i	x
COC(=O)c1cc(-c2ccc3c(c2)OCO3)nc2ccccc12	i	0.09
COc1ccc2[nH]c(=O)c(C(c3nnnn3C3CCCCC3)N3CCN(C)CC3)cc2c1 (stereo not given)	i	x
O=C(c1cnn2c(C(F)(F)F)cc(-c3ccco3)nc12)N1CCc2ccccc2C1	-7*	-7
CCOc1ccc2[nH]c(=O)c(C(c3nnnn3Cc3ccco3)N3CCCC(C)C3)cc2c1 (stereo not given)	-6.5*	-6.5
Cc1cccc(NC(=O)CSc2nc3nc(C)cc(C)n3n2)c1	i	x
CC1CC1C(=O)OCC(=O)N(C)c1c(N)n(Cc2ccccc2)c(=O)[nH]c1=O (stereo not given)	i	1.1
N#Cc1cnn(-c2ccccc2)c1NC(=O)CN1CCN(c2ccccc2)CC1	i	1.6
CC(C)N(C(=O)CSc1nc2ccccc2n1Cc1ccc(F)cc1)C(C)C	-7.9*	-7.9
O=C(N/N=C(\CC(=O)c1cccs1)C(F)(F)F)c1ccncc1	i	0.05
CCOC(=O)N1CCN(S(=O)(=O)N2CCCC(C(=O)NCCc3ccc(C)cc3)C2)CC1 (stereo not given)	i	0.33
SMILES	KCNQ2 block	KCNQ2 enhance
CCCc1nc(SCC(=O)N2CCN(c3ccccc3)CC2)c2c(=O)n(C)c(=O)n(C)c2n1	i	2.9
CCn1c2c(c(=N)c3c1CCC3)CCCC2	i	0.8
O=C(CCC(=O)N(CC(=O)NC1CCCC1)Cc1ccccc1Cl)Nc1nccs1	i	0.06
CCCCCCNc1nc(NCc2ccco2)nc(OCC)n1	-6.1*	-6.1
CC(Oc1ccc(Br)cc1)C(=O)NNC(=O)CCN1CCN(c2ccccc2)CC1 (stereo not given)	i	x
CCN(CC)S(=O)(=O)c1ccc(N2CCOCC2)c(NC(=O)c2cc3ccccc3oc2=O)c1	-5.5*	-5.5
CCCc1ccc(S(=O)(=O)N2CCN(Cc3ccco3)CC2)cc1	-5.9*	-5.9
COc1ccc(Br)cc1-c1nc(C)c(C(C)=O)n1O	-7.2*	-7.2
C=C(C)CNC(=S)N/N=C/c1c(F)cccc1F	i	x
COc1ccc(Cl)cc1NC(=O)CN(C)C1CCCCC1	i	x
CCCCCC(=O)O[C@]1(C(C)=O)CC[C@H]2[C@@H]3CCC4=CC(=O)CC[C@]4(C)[C@H]3CC[C@@]21C	-7.2*	-7.2
COc1ccc(Br)cc1CSC(=N)N	i	0.16
CCC(C)(C)n1nnnc1C(C(C)C)N(Cc1cccnc1)Cc1ccco1 (stereo not given)	i	x
CCn1c(=O)c(C(=O)NC(C)c2ccccc2)c(O)c2ccccc21 (stereo not given)	i	x
Cc1ccccc1/C(N)=N/OC(=O)N1c2ccccc2Sc2ccccc21	-5.8*	-5.8
Cc1oc2c(c1C(=O)c1ccccc1)C(=O)C(=O)c1ccccc1-2	-7.2*	-7.2
CN(CC(=O)Nc1ccc(F)cc1)C(=O)COC(=O)COc1ccc(C#N)cc1	i	1
Cc1ccc2c(c1)N(CCC(=O)NCCCOC(C)C)C(=O)C(C)O2 (stereo not given)	i	0.13
CN(C(=O)CSc1ncnc2scc(-c3ccccc3)c12)C1CCS(=O)(=O)C1 (stereo not given)	i	0.37
CCOc1ccc(CNC(=O)c2ccc(Sc3ccc(C)cc3)c(NC(C)=O)c2)cc1	i	x
O=C(COc1ccccc1)NCC(=O)Nc1cccc(S(=O)(=O)NC2=NCCC2)c1	i	x
CC1CCN(C(=O)CCNS(=O)(=O)c2ccccc2)CC1	i	0.15
Cc1ccc2c(c1)N(CCCC(=O)NCCCN1CCCCC1)C(=O)CO2	i	0.99
CCC1CCCCN1C(=S)Nc1ccc(OC(F)F)cc1 (stereo not given)	i	0.02
COc1cc([N+](=O)[O-])ccc1NC(=O)NNC(=O)C(C)Oc1ccc(F)cc1F (stereo not given)	i	x
SMILES	KCNQ2 block	KCNQ2 enhance
Cc1ccc(NC(=S)NCC(C)CSc2ccc(Cl)cc2)cc1 (stereo not given)	i	13*
O=C(Nc1ccc(NC(=O)c2sc3ccccc3c2Cl)cc1Cl)c1ccco1	i	x
O=C1COc2ccc(C(=O)COc3ccc(Cl)cc3Br)cc2N1	i	0.28
Cc1cccc(N=Nc2ccc(O)c3ncccc23)c1	i	6.9*
COc1ccc(-c2csc(N3CCN(c4cc(C)nc5ccccc45)CC3)n2)cc1OC	-6.3*	-6.3
c1ccc(-c2n[nH]c3c2CCC3)cc1	i	x
COc1cccc(C(=O)CN(C(=O)c2ccc(Cl)c(Cl)c2)N2C(=O)C3CCCCC3C2=O)c1 (stereo not given)	i	x
Cc1ccc(NC(=O)[C@H](Cc2ccccc2)NC(=O)[C@@H]2Cc3ccccc3CN2)c(C)c1	i	x
Cc1nn(C(C)(C)C)c(OC(=O)c2ccc(Br)o2)c1Sc1ccccc1	i	x
COCc1ccc(CN2CCCC(C(=O)Nc3ccc(-c4cscn4)cc3)C2)o1 (stereo not given)	i	x
CC(C)C[C@H]1CN=C(Nc2ccccc2)N1CCCC1CCCCC1	-5.6*	-5.6
N#Cc1nc(COc2ccc(Cl)cc2Cl)oc1N1CCN(c2ccccc2)CC1	-7.7*	-7.7
O=c1c2ccccc2nc(-c2ccco2)n1Cc1ccccc1	i	x
Clc1ccc(-c2nnc(-c3ccccc3)c(N3CCSCC3)n2)cc1	-6*	-6
Clc1cccc(/C=N/Nc2nnc(Cl)c3ccccc23)c1	i	x
CCOc1ccc(NC(=S)N2CCC(C(O)(c3ccccc3)c3ccccc3)CC2)cc1	i	6.5*
C/C=C/c1cc(CN2CCN(c3ccc(OC)cc3)CC2)c(O)c(OC)c1	i	x
O=C(Cc1ccc(Cl)cc1Cl)NC1CCCCCC1	i	3
Cn1nnnc1SCC(=O)Nc1ccc(S(=O)(=O)N2CCOCC2)cc1	i	x
CCOc1ccc(S(=O)(=O)Nc2nc3ccccc3nc2Nc2ccc(N3CCOCC3)cc2)cc1	-5.6*	-5.6
O=C(Nc1ccc([N+](=O)[O-])cn1)c1cc(-c2cccc(Cl)c2)nc2ccccc12	-5.6*	-5.6
CNC(=S)N1CCN(S(=O)(=O)c2ccc3ccccc3c2)CC1	i	x
